Drawing on ChEMBL document CHEMBL3988442, “University of Dundee, Small-Polar-MMV Screening Library” (2021), this text covers Percent Effect for 21 compounds.

Results with a measured potency or affinity are listed apart.

The target in the test is Protein translocase subunit SecA (Escherichia coli (strain K12)) (UniProt P10408). As to the kind of experiment: Assay to Identify E. coli SecA ATPase Inhibitors. Format: functional. Also noted: scale not given: direction of the effect not stated beside the values. To be noted: 30 µM.
Protein translocase subunit SecA (Escherichia coli (strain K12)), sequence (P10408 whole entry): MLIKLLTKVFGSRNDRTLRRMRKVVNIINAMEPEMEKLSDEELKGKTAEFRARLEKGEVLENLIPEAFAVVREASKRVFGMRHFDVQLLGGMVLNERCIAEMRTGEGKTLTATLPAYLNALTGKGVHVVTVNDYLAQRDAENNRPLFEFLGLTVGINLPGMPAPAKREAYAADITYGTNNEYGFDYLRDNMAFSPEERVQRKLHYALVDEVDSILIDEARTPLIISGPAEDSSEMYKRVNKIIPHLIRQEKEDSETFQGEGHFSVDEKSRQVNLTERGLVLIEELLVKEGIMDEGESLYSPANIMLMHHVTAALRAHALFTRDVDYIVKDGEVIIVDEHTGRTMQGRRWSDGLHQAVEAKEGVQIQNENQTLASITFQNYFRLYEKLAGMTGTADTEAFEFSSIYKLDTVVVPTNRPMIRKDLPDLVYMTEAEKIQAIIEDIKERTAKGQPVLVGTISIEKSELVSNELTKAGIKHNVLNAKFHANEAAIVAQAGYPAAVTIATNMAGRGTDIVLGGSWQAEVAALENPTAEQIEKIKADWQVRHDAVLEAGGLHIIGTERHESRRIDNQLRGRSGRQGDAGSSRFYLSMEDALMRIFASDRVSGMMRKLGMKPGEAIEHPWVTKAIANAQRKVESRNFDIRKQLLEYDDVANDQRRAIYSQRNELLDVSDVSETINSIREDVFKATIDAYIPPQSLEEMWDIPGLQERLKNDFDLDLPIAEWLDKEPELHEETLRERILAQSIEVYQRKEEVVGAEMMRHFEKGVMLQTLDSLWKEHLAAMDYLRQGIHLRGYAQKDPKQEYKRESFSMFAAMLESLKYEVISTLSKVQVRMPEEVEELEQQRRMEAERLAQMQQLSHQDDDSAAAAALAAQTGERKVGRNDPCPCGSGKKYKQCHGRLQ
With `CN(C)C(=O)N1CCOCC2(CCN(c3ccccn3)C2)C1` (stereo unspecified), the Percent Effect is -1.92%.

With `CCN(CC)Cc1ccc(C(=O)N2CCCCC2Cn2cccn2)o1` (stereo unspecified), the Percent Effect is -1.67%.

As to `O=C(c1ccc(F)c(F)c1)N1CCCSCC1CN1CCCC1` (stereo unspecified), the Percent Effect is -3.82%.

Take `Cn1cc(N2CC3(CCN(CC4CCOCC4)CC3)OCC2=O)cn1`: the Percent Effect is -1.91%.

`Cc1cn2nc(N3CCCC3CC(C)(C)C)sc2n1` (stereo unspecified): the Percent Effect is -5.41%.

For `CCSc1cc(C(=O)NCCC(=O)Nc2ccccn2)ccn1`, the Percent Effect was -5.48%.

Take `CC(C)Cc1noc(CN2CCN(CCO)CC2)n1`: the Percent Effect was -0.954%.

`CCOc1cc(F)ccc1NS(=O)(=O)c1cc(C)c(C(=O)O)s1`: the Percent Effect was -9.09%.

As for `O=C(CC1CC1)NCc1cn2c(n1)CN(CC1CC1)CC2`, the Percent Effect was -3.1%.

As for `COc1cccc2c1OCC(NC(=O)NCc1cccs1)C2` (stereo unspecified), the Percent Effect was -7.48%.

As to `Cc1nc(-c2ccsc2)ccc1C(=O)NCCC(=O)N1CCCC1`, the Percent Effect was -5.91%.

Regarding `COc1ccc(-c2nc(CN3CC(n4cc(C)cn4)C3)no2)cc1`, the Percent Effect was -4.92%.

Regarding `Cn1nc(CNC(=O)C2CC2)cc1C1CC1`, the Percent Effect was -5.14%.

Turning to `CCCc1n[nH]c(C2CN(Cc3nnc(C4CC4)o3)CCO2)n1` (stereo unspecified), the Percent Effect is -3.64%.

Regarding `CC(=O)N1CCCN(C(=O)c2cnc3n[nH]c(C)c3c2)CC1`, the Percent Effect is -1.9%.

On to `COc1ccc(C2(CNC(C)c3nnc(C)o3)CCCCC2)cc1` (stereo unspecified), for which the Percent Effect is -1.33%.

Take `CCN(CC)Cc1cn2c(n1)CN(C(=O)c1cnccn1)CC2`: the Percent Effect was -2.54%.

Consider `OCCOc1nc(-c2ccccc2Cl)no1`, for which the Percent Effect is -1.86%.

For `CCN(C)c1ncnc2c1CCN(C(=O)N1CCCC1)CC2`, the Percent Effect came to 1.86%.

For the compound `NCC1CN(c2nc(-c3ccccc3)nc3c2CCNCC3)CCO1` (stereo unspecified), the Percent Effect was -3.14%.

With `Cc1cnc(N2CCn3cc(CNC(=O)CC4CC4)nc3C2)nc1`, the Percent Effect is -3.53%.
